Reference: PubChem BioAssay (NCI)
Where “and” joins values, the source holds several entries; their conditions need not be identical. Equal values may be shown once. The panel holds about 83,000 compounds, 20% with a hit somewhere; the sample as a whole holds those more often.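 Results are percent growth after 48 hours of single-concentration exposure. 100 means growth as in untreated cells, lower positive values show inhibition; negative values down to -100 show cell death.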 Calls of active or inactive are those of the source. How the source made its calls: active means growth percent below 10; inactive means the rest. Where a SMILES comes first, the peptide text is derived from it. The star is where a group is joined. Trt = c1ccc(C(c2ccccc2)(c2ccccc2)*)cc1; Cbz = O=C(OCc1ccccc1)*

These compounds were tested on NCI-H322M lung (assay: NCI-60 one-dose screen, 48 h (100 = growth as untreated, 0 = no growth, -100 = all killed)). Conditions: 10 µM unless noted.

| SMILES | growth |
| --- | --- |
| O=C(/C=C/c1cccc(Cl)c1)c1ccccc1 | 90.7% (inactive) and 81.9% (inactive) |
| O=C(Nc1cccc(Br)c1)Oc1ccc(Cl)c2cccnc12 | 82.3% [100 µM] (inactive) |
| CN(C)c1ccc(/C=N/N=C(\C#N)[S][Sn]([Cl])([c]2ccccc2)[c]2ccccc2)cc1 | 84.1% (inactive) |
| O=C1N[C@H]2[C@H](CS[C@H]2CCCCC(=O)N(CCP(c2ccccc2)c2ccccc2)CCP(c2ccccc2)c2ccccc2)N1 | 79.2% (inactive) |
| NC(=S)N/N=C\c1nccc2c(C(F)(F)C(F)(F)C(F)(F)F)cccc12 | -1.69% (active) |
| O=C1c2ccccc2C(=O)c2sc(Nc3cccc(Cl)c3)nc21 | 64.5% (inactive) |
| O[C@H]1[C@H]2c3cc4c(cc3CN3CCC(=C[C@@H]1O)[C@H]23)OCO4 | 18.5% (inactive) |
| CCCCCCCCCCCCCCCCOP(=O)([O-])OCC[N+](C)(C)C | 81.8% (inactive) |
| Nc1ncnc2c1ncn2C1OC(CO)C(O)C1O (stereo unspecified) | 114% (inactive) and 60.9% (inactive) and 111% (inactive) |
| CCOc1ccc(-c2nc3ccc(-c4nc5ccc(N6CCN(C)CC6)cc5[nH]4)cc3[nH]2)cc1 | -84.7% (active) |
| O=C(/C=C\c1cc(Br)ccc1O)/C=C/c1cc(Br)ccc1O | 6.71% (active) |
| CCC(=O)Sc1ccccc1C(=O)Nc1ccc(Cl)cc1 | 55.4% (inactive) |
| Oc1c(Br)c(Br)c(O)c(Br)c1Br | 105% (inactive) |
| COc1ccccc1OC(=O)Oc1ccccc1OC | 94.3% (inactive) and 99.5% (inactive) |
| O=C1c2cccnc2-c2nccc3c2c1nc1cc(Br)ccc13 | -99.2% (active) and -89.2% (active) |
| Nc1ccc(SSc2ccc(N)cc2)cc1 | 92.5% (inactive) |
| Cc1ccc2nc(C[n+]3ccc4ccccc4c3)ccc2c1 | 97.6% (inactive) |

| SMILES | growth |
| --- | --- |
| CN(C)CCOc1ccc2c(c1)C(=O)/C(=C\c1ncc([N+](=O)[O-])n1C)C2 | 6.13% (active) |
| N#CSCc1c(Cl)cccc1Cl | 97.9% (inactive) |
| C[N+](C)=c1ccc2nc3c(cc(NCCCNc4cc5oc6cc(=[N+](C)C)ccc-6nc5c5ccccc45)c4ccccc43)oc-2c1 | 25.3% (inactive) |
| COC(=O)C(CSC(c1ccccc1)(c1ccccc1)c1ccccc1)NC(=O)C(CC(N)=O)NC(=O)OCc1ccccc1 (stereo not drawn) (Cbz-Asn-Cys(Trt)-OMe; configuration not given here) | 30.8% (inactive) |
| S=C(N/N=C/c1ccccn1)Nc1ccccn1 | 22.4% (inactive) |
| O=C(/C=C\c1ccccc1)N1c2ccccc2CC1c1c[nH]c2ccccc12 (stereo unspecified) | 76.9% (inactive) |
| CC(=Nc1ccc(N(C)C)cc1)c1ccccc1 | 66.5% (inactive) |
| Cc1cc(N)c2ccccc2[n+]1CCCCCCCCCC[n+]1c(C)cc(N)c2ccccc21 | 11.2% (inactive) and 41.8% (inactive) |
| N[C@H](C(=O)O)[C@@H]1CC(Cl)=NO1 | 37.2% [20 µM] (inactive) |
| Cc1c2ccccc2c(C)c2c1ccc1ccccc12 | 90.8% (inactive) |
| O=C(O)c1ccc2c3c(ncnc13)-c1ccccc1C2=O | 23.7% (inactive) |
| CCC(c1cccc(O)c1)C(CC)c1cccc(O)c1 (stereo unspecified) | 59.5% (inactive) |
| Cc1ccnc2c1ccc1c(C)ccnc12 | 19% (inactive) |
| N#CSCC(=O)c1ccc(Cl)cc1 | 71.7% (inactive) |
| NC(N)=N/N=C/c1ccc([N+](=O)[O-])o1 | 87.2% (inactive) |
| Oc1c(Cl)c2ccccc2c2ccccc12 | 100% (inactive) |

These compounds were tested on NCI-H460 lung in the same assay as above. Conditions: 10 µM unless noted.

| SMILES | growth |
| --- | --- |
| O=C(/C=C/c1cccc(Cl)c1)c1ccccc1 | 101% (inactive) and 95.9% (inactive) |
| O=C(Nc1cccc(Br)c1)Oc1ccc(Cl)c2cccnc12 | 12.2% [100 µM] (inactive) |
| CN(C)c1ccc(/C=N/N=C(\C#N)[S][Sn]([Cl])([c]2ccccc2)[c]2ccccc2)cc1 | 84.3% (inactive) |
| O=C1N[C@H]2[C@H](CS[C@H]2CCCCC(=O)N(CCP(c2ccccc2)c2ccccc2)CCP(c2ccccc2)c2ccccc2)N1 | 41.3% (inactive) |
| NC(=S)N/N=C\c1nccc2c(C(F)(F)C(F)(F)C(F)(F)F)cccc12 | -25.9% (active) |
| O=C1c2ccccc2C(=O)c2sc(Nc3cccc(Cl)c3)nc21 | 72.1% (inactive) |
| O[C@H]1[C@H]2c3cc4c(cc3CN3CCC(=C[C@@H]1O)[C@H]23)OCO4 | 18.4% (inactive) |
| CCCCCCCCCCCCCCCCOP(=O)([O-])OCC[N+](C)(C)C | 3.97% (active) |
| Nc1ncnc2c1ncn2C1OC(CO)C(O)C1O (stereo unspecified) | 113% (inactive) and 43.4% (inactive) and 103% (inactive) |
| CCOc1ccc(-c2nc3ccc(-c4nc5ccc(N6CCN(C)CC6)cc5[nH]4)cc3[nH]2)cc1 | -90.7% (active) |
| O=C(/C=C\c1cc(Br)ccc1O)/C=C/c1cc(Br)ccc1O | -34.9% (active) |
| CCC(=O)Sc1ccccc1C(=O)Nc1ccc(Cl)cc1 | 34.5% (inactive) |
| Oc1c(Br)c(Br)c(O)c(Br)c1Br | 120% (inactive) |
| COc1ccccc1OC(=O)Oc1ccccc1OC | 108% (inactive) and 104% (inactive) |
| O=C1c2cccnc2-c2nccc3c2c1nc1cc(Br)ccc13 | -52.9% (active) and -78.6% (active) |
| Nc1ccc(SSc2ccc(N)cc2)cc1 | 100% (inactive) |
| Cc1ccc2nc(C[n+]3ccc4ccccc4c3)ccc2c1 | 55% (inactive) |

| SMILES | growth |
| --- | --- |
| CN(C)CCOc1ccc2c(c1)C(=O)/C(=C\c1ncc([N+](=O)[O-])n1C)C2 | -57.5% (active) |
| N#CSCc1c(Cl)cccc1Cl | 106% (inactive) |
| C[N+](C)=c1ccc2nc3c(cc(NCCCNc4cc5oc6cc(=[N+](C)C)ccc-6nc5c5ccccc45)c4ccccc43)oc-2c1 | -56.2% (active) |
| COC(=O)C(CSC(c1ccccc1)(c1ccccc1)c1ccccc1)NC(=O)C(CC(N)=O)NC(=O)OCc1ccccc1 (stereo not drawn) (Cbz-Asn-Cys(Trt)-OMe; configuration not given here) | 31.2% (inactive) |
| S=C(N/N=C/c1ccccn1)Nc1ccccn1 | 2.59% (active) |
| O=C(/C=C\c1ccccc1)N1c2ccccc2CC1c1c[nH]c2ccccc12 (stereo unspecified) | 70.1% (inactive) |
| CC(=Nc1ccc(N(C)C)cc1)c1ccccc1 | 34.2% (inactive) |
| Cc1cc(N)c2ccccc2[n+]1CCCCCCCCCC[n+]1c(C)cc(N)c2ccccc21 | 1.44% (active) and -18.2% (active) |
| N[C@H](C(=O)O)[C@@H]1CC(Cl)=NO1 | 7.07% [20 µM] (active) |
| Cc1c2ccccc2c(C)c2c1ccc1ccccc12 | 87.6% (inactive) |
| O=C(O)c1ccc2c3c(ncnc13)-c1ccccc1C2=O | 11.5% (inactive) |
| CCC(c1cccc(O)c1)C(CC)c1cccc(O)c1 (stereo unspecified) | 59.4% (inactive) |
| Cc1ccnc2c1ccc1c(C)ccnc12 | 5.29% (active) |
| N#CSCC(=O)c1ccc(Cl)cc1 | 33.5% (inactive) |
| NC(N)=N/N=C/c1ccc([N+](=O)[O-])o1 | 80.2% (inactive) |
| Oc1c(Cl)c2ccccc2c2ccccc12 | 116% (inactive) |
